A selection: hits, their analogues and other compounds. The true share with any hit is near 12%.
ALDH1A1 inh – blocks purified human ALDH1A1 activity | Potency, µM (top dose mostly 75.3 µM), without a hit: at the highest dose activity, negative = inhibition, most hits filed as inhibitors | 220,000 tested, 7.3% active | Purified ALDH1A1, NADH fluorescence, propionaldehyde substrate | AID 1030 | P00352; active = well fitted inhibition curve with a large enough effect, not every such curve was filed as active; inconclusive = small, poorly fitted or top-dose-only effect, or another doubt; inactive = no such curve, though single readings can be large or run the other way;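 note: plate controls were no enzyme wells and a reference inhibitor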
Target sequence (P00352 whole entry, looked up): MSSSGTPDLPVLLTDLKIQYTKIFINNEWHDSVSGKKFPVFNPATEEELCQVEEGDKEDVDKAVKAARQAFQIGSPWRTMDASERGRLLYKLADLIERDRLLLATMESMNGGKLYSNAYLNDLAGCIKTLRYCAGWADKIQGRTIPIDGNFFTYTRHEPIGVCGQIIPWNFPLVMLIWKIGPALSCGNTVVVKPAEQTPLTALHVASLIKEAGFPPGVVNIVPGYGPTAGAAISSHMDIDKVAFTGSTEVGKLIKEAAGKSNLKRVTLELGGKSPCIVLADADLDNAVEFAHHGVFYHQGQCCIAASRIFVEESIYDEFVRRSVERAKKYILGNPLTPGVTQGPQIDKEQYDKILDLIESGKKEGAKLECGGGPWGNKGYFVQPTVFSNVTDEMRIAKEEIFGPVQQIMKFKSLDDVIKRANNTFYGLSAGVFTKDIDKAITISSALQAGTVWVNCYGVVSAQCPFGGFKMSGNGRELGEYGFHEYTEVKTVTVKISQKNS
VP16 counter – counter-screen for ROR gamma inhibitors: Gal4-VP16 reporter | AID 2546 | 310,000 tested, 3.5% active | Drosophila S2 Gal4-VP16 UAS-luciferase, luminescence, 20 h | Potency, µM (doses to about 53.6 µM), without a hit: at the top dose activity, negative = inhibition, usual class: inhibitors;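 note: Gal4-VP16 expression switched on by copper sulfate through the metallothionein promoter; nearly all actives have a fitted effect of over 50% in size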
PLK1 PBD inh – inhibitors of human PLK1 polo-box domain binding; P53350; Plk1 PBD binding of FITC phosphopeptide, fluorescence polarization; Potency, µM, without a hit: max response, negative = inhibition, usual class: inhibitors; 360,000 tested, 2.8% active; AID 720504; note: series mostly up to about 57 µM; nearly all actives have a fitted effect of over 65% in size
RORg inh – blocks mouse ROR gamma transcriptional activity | P51450 | Drosophila S2 Gal4-RORgamma UAS-luciferase reporter, 20 h | Potency, µM (top dose mostly 53.6 µM), inactives show at the top dose activity change, negative = inhibition, actives largely listed as inhibitors | 310,000 tested, 5.4% active; note: nearly all actives have a fitted effect of over 60% in size
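Stably transfected Drosophila Schneider cells are the test system, with ROR gamma fused to Gal4 and luciferase under UAS control; luminescence is read after 20 hr of 700 uM copper sulfate induction at ambient temperature.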
Sfp inh – blocks B. subtilis Sfp PPTase activity | Biochemical Sfp PPTase activity, qHTS | Potency, µM, for inactives: largest response in the series, negative = inhibition, hits mostly inhibitors | 310,000 tested, 3.5% active | AID 1490;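 note: the enzyme is Sfp with the accession as filed and its product quenches rhodamine fluorescence; 0% = enzyme reaction without inhibitor and -100% = no enzyme wells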
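Fluorescence-quenching assay: 15 nM Sfp-PPTase preincubated 15 min at room temperature with compound, then 5 uM rhodamine-CoA and 12.5 uM BHQ-2-labelled YbbR peptide added. Fluorescence (ex 525/em 598 nm) read at start and after 30 min; difference gives rate.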
The depositor's hits bear a star; u = inconclusive; x = no result shown; [ ] = another dose, or the depositor's remark. Unless noted, calls come from the whole dose curve; as a rule, active = well fitted curve in the direction sought with a large enough effect; inconclusive = small, poorly fitted or top-dose-only effect, or another doubt; inactive = no such curve, though single readings can be large; an effect the other way counts as inactive or inconclusive. Unless noted, % is set by controls: 0 for no effect and ±100 for the full control effect; potency is the fitted concentration of half-maximal effect.

SMILES | ALDH1A1 inh | VP16 counter | PLK1 PBD inh | RORg inh | Sfp inh
CCOc1ccc(-c2c[n+]3c(n2-c2ccccc2)CCCCC3)cc1 | -40% | 3.5µM* | -1% | u | 7%
N#Cc1c(-c2ccco2)cc(C2CC2)nc1N | u | -1% | -7% | 16% | 32µM*
CS(=O)(=O)N(Cc1ccc(C(=O)NN=C2CCCC2)cc1)c1ccccc1 | 1.3µM* | -9% | -8% | 19%[10 µM] | 12%
O=C(O)Cc1ccc(NC(=S)NCc2ccco2)cc1 | 4% | -17% | 4% | 2% | -24%
COc1ccc(C2C=C(Nc3ccccc3)C(=O)N2c2ccccc2)cc1OC (stereo unspecified) | u | 28% | 6% | 11% | u
O=C(O/N=C/c1ccc(Cl)cc1)C1CCCCC1 | x | -4% | 2% | 2% | 16%
Fc1ccc(Nc2ncncc2-c2ccccc2C(F)(F)F)cc1 | u | 1% | x | u | 79µM*
COc1ccc(CC(=O)Nc2ccc(-c3nc4cc(C)ccc4o3)c(O)c2)cc1OC | u | 11% | 12% | 20% | -18%
Cc1ccc(C(=O)O)cc1-c1ccc(/C=C2\SC(=O)N(CC(=O)Nc3ccccc3)C2=O)o1 | u | 0%[10 µM] | u | 12% | 18µM*
Cc1onc(-c2ccccc2)c1C(=O)OCC(=O)N1CCCCC1 | x | x | -13% | x | x
COc1ccccc1-c1cnc(C(O)c2ccc(SC)cc2)[nH]1 (stereo unspecified) | x | x | 5% | x | x
CC1(C)C(c2ccccc2)=[N+]([O-])CN1O | 7.9µM* | -14% | -6% | -24% | 17%
CC(C)(C)c1ccc(NC(=O)c2ccc3c(c2)S(=O)(=O)c2ccccc2C3=O)cc1 | x | x | -6% | x | x
COc1cccc(C(=O)NCCNc2nc3cc(C)cc(C)c3cc2C#N)c1 | x | x | 2% | x | x
Cc1cccnc1Nc1nc(-c2ccccn2)cs1 | 1% | u | -2% | 0.022µM* | 6%
Cc1noc(C)c1-c1ccc(C(=O)Nc2cccc(C(F)(F)F)c2)c2occc12 | x | x | 4% | x | x
O=C(Nc1ccccc1)C(=O)Nc1cccnc1 | 7% | u | 0% | u | 8%
CCOC(=O)c1sc(N)c(C(=O)OCC)c1COC(=O)C1CC(=O)N(Cc2ccco2)C1 (stereo unspecified) | 20µM* | 18% | -11% | 20% | -17%
Cc1ccc(C)c(-n2c(-c3csc(C)c3C)n[nH]c2=S)c1 | 1% | 5µM* | -10% | u | u
Cc1cc2nc(-c3ccccc3)cc(=O)n2[nH]1 | x | u | 5% | 13µM* | -22%
Cc1ccc(F)c(S(=O)(=O)NC(=O)C2(C)CCN2C(=O)CCc2ccccc2)c1 (stereo unspecified) | x | x | -10% | x | x
CCCCNC(=O)C1(C)CCCCN1C(=O)c1c(Cl)cccc1Cl (stereo unspecified) | x | x | -2% | x | x
Cc1ccc(C(=O)Nc2sc(C)c(C)c2C(=O)c2ccccc2)cc1 | 10µM* | 15% | 3µM* | -4% | 20µM*
COc1ccc(/C=N/NC(=O)c2[nH]c3ccc(Br)cc3c2-c2ccccc2)cc1 | u | 11µM* | -8% | 10µM* | 9%
O=C(CSc1ccc2nnc(-c3ccccn3)n2n1)Nc1ccc(F)cc1F | x | 2% | -8% | -15% | 6%
SMILES | ALDH1A1 inh | VP16 counter | PLK1 PBD inh | RORg inh | Sfp inh
O=[N+]([O-])c1ccc(NNC(=S)Nc2ccc(F)cc2)cc1 | 1.3µM* | 11µM* | 12µM* | u | 2.5µM*
CCOc1ccc(CNC(=S)N/N=C/c2ccc(OC)c(OC)c2)cc1 | 8% | 10µM* | 5% | 11µM* | -7%
Cn1cccc1C(=O)N1CCC2(CCCN(Cc3ccncc3)C2)CC1 | u | -6% | x | 1% | -6%
Cc1ccc(-c2nnc(N3CCN(C(=O)CN4CCOCC4)CC3)c3ccccc23)cc1 | 18µM* | 2% | -6% | -13% | 5%
COc1ccc(CCNc2oc(COc3ccccc3F)nc2C#N)cc1OC | u | -1% | 27µM* | u | 1%
CCc1ccc(Nc2cc(=O)n(C3CCCCC3)c(=O)[nH]2)cc1 | 1.3µM* | 0% | -7% | u | -6%
COc1ccc(S(=O)(=O)N2CCC[C@H]2C(=O)N2CCC[C@H]2C(=O)N[C@@H](C)c2ccccc2)cc1C | x | x | 2% | x | x
CCOc1cc(Br)cc(/C=N/NC(=O)c2cccnc2)c1O | x | 1µM* | -4% | 0.79µM* | 26%
COc1ccc(NC(=O)COC(=O)CCc2nc3ccccc3c(=O)[nH]2)c(OC)c1 | x | x | -8% | x | x
CN1CCN(C(=O)c2nc3ccc(Cl)cc3[nH]2)CC1 | -2% | 7% | x | -44% | 15%
COc1ccccc1/C=C/C(=O)OCC(=O)N1CCc2ccccc21 | x | x | -3% | x | x
CSc1nc(N(C)NC(=O)c2ccccc2)c2ccccc2n1 | u | -1%[0.365 µM] | -2% | 1% | 13%
C=CCSC1=C(C#N)C(c2ccccc2Cl)CC(=O)N1 (stereo unspecified) | 25µM* | x | u | 7%[0.365 µM] | 35µM*
Cc1ccc(-n2[nH]c(C)c(C=NCc3ccncc3)c2=O)cc1 | x | -16% | -7% | 6% | 10%
O=C(O)CCCCCCCCCCCc1ccccc1 | 4% | -9% | 24µM* | -2% | 17%
CC(=O)OC[C@@H]1O[C@@H](O/N=C2/C[C@@H](O)[C@@H](O)[C@@H]3[C@@H]4C(=O)N(c5cccc(Oc6ccccc6)c5)C(=O)[C@H]4CC[C@@H]23)[C@H](OC(C)=O)[C@H](OC(C)=O)[C@@H]1OC(C)=O | -5%[13.5 µM] | 3%[10 µM] | x | -2%[10 µM] | 4%
O=C(O)c1cccc(/C=C2/C[C@@H]3[C@@H](/C=C/[C@@H](O)C4CCCCC4)[C@H](O)C[C@@H]3O2)c1 | x | -9% | x | 22% | -4%
NNC(=O)c1ccc(Oc2cc(Cl)cc(Cl)c2)o1 | 0.16µM* | 1% | 1% | u | -6%
Cc1cccc(OCCN2C(=O)C(=O)c3cc(C)ccc32)c1 | 0.63µM* | -9% | -25% | 19% | -3%
COC(=O)c1ccc(C2/C(=C(/O)c3ccc(OC)cc3)C(=O)C(=O)N2Cc2ccco2)cc1 (stereo unspecified) | 18µM* | -5% | -9% | 24% | 22µM*
c1ccc2c(-c3[nH]ncc3CNCCCn3ncc4ccccc43)cccc2c1 | u | u | 24µM* | u | -10%
O=C(O)COc1cccc(/C=C2/SC(=S)N(Cc3ccccc3)C2=O)c1 | x | -1% | 24µM* | 38% | 1%
COc1ccc2nc(NCN3C(=O)c4ccccc4C3=O)sc2c1 | 9%[13.5 µM] | x | x | x | x
CCOc1ccc(-n2c(-c3ccco3)n[nH]c2=S)cc1 | u | u | -7% | 2.8µM* | 50µM*
O=C(Cc1ccccc1)NNC(=S)NC(=O)c1cccs1 | x | 2% | -5% | u | 12%
Cc1cccc(C)c1N1CCN(C(c2cc3ccccc3o2)c2nnnn2C(C)(C)C)CC1 (stereo unspecified) | x | x | -1% | x | x
Cc1ccc(C(=O)NC(C)c2ccc3c(c2)OCO3)s1 (stereo unspecified) | 2% | 2% | 12µM* | 16% | 12%
